# Screening results from PubChem BioAssay.
# A selection follows.
# aSyn UTR act: Activators via SNCA 5'UTR binding, MLPCN; alpha-synuclein 5'UTR reporter, activators screen; hit rate 7.1% among 300,000; activity score, % (tested at 7.5 µM), hits read low; in the data active = activity score below about -60%
# Numbers stand for hits; 0 = inactive.
SMILES,aSyn UTR act
COc1ccccc1N1CCN(/N=C\c2ccccc2)CC1,-103
O=C(c1ccccc1)c1coc2ccc(O)c(Cl)c12,-96
O=C(Nc1ccccc1)c1ccc(-c2ccc(Br)cc2)o1,-93
Cn1c2ccc(Br)cc2c2nnc(SCC(=O)O)nc21,0
O=C1C2CC=C(Cl)CC2C(=O)N1CCc1ccccc1 (centres undefined),-69
CCOc1ccc(OCCOc2ncnc3ccccc23)cc1,-70.4
O=C(Nc1ccccc1)Nc1c(F)cccc1F,-66
Clc1ccc(-c2csc(N/N=C/c3ccco3)n2)cc1,-156
CC(=O)N(C)c1ccc(NC(=O)Nc2ccccc2C)cc1,-107
CCn1cc(Cl)c(C(=O)Nc2nccs2)n1,-81.8
COc1ccc(N2CCN(c3nc4ccccn4c(=O)c3C=O)CC2)cc1,-67.7
CCOC(=O)N1CCN(c2ncnc3c2cnn3-c2ccc(Cl)cc2)CC1,-85.7
Clc1ccc(-n2ncc3c(NCC4CCCO4)ncnc32)cc1 (centres undefined),-89
COc1ccc2nc(NC(=O)CSc3nnc(C)s3)sc2c1,-78
COc1cc(CNc2ccc3[nH]c(=O)[nH]c3c2)ccc1OCc1cccc(C)c1,-84
CCOc1ccc2cc(C(=O)c3ccccc3)c(=O)oc2c1,-161
COc1ccc(-c2cc(C(=O)Nc3ccc(C(N)=O)cc3)c3ccccc3n2)cc1OC,-99.0
COc1ccc(C(=O)N/N=C/C(=O)c2ccccc2)cc1,-133
O=c1c(-c2ccc(F)cc2)coc2cc(O)ccc12,-93.5
COc1ccc(CCNC(=O)C2CC(c3ccc([N+](=O)[O-])cc3)=NO2)cc1 (centres undefined),-69
Clc1ccc(-c2cc(CN3CCCCC3)no2)cc1Cl,-114.4
COc1ccc(-c2nn(-c3ccccc3)cc2/C=N/NC(=O)c2ccc3c(c2)OCO3)cc1,-116
COc1ccc(/C=C2\SC(=O)N(CCNC(=O)Cc3coc4cc(OC)ccc34)C2=O)cc1,-70
O=[N+]([O-])c1ccccc1S(=O)(=O)Oc1ccccc1/C=N/n1cnnc1,-79
COC(=O)c1ccn(Cc2ccccc2Cl)n1,-106
SMILES,aSyn UTR act
O=c1oc(-c2ccc(Br)cc2)nc2ccccc12,-130
CC(C)(C)c1ccc(C(=O)N/N=C/c2cccc(Cl)c2)cc1,-89
COc1nc(Nc2ccc(C(C)C)cc2)nc(OC)n1,-111
CC(C)c1ccc(/C=C2\SC(=O)N(CC(=O)NC3C=CS(=O)(=O)C3)C2=O)cc1 (centres undefined),-69.0
Cc1nc(NC(=O)c2ccc(OCC(C)C)cc2)sc1Cc1ccc2c(c1)OCO2,-85
Clc1ccc(Nc2nc(C3CC3)cs2)cc1,-190
Cc1ccnc(SCC(=O)N2CCc3ccccc32)n1,-87.3
O=c1cc(-c2ccccc2)nc2cc(-c3ccc(F)cc3)[nH]n12,-109
CCOC(=O)CSc1nc2ccc(C)cc2cc1C#N,-172.0
COc1cccc(/C(N)=N/OC(=O)Cc2ccccc2[N+](=O)[O-])c1,-77
COc1cc(NS(=O)(=O)c2ccc(C)cc2)c2ncccc2c1,0
Cc1ccc(N=Cc2sc(O)c3ccccc23)cc1,-236.5
CC(C)C(=O)Nc1ccc(NC(=O)c2cccc(F)c2)cn1,-148
COc1ccc(C(=O)Nc2ccccc2C(=O)Nc2ccccn2)cc1,-104.4
COc1ccc(C2=Nn3c(nnc3-c3ccco3)SC2)cc1OC,0
O=C(NC1CC1)c1c(O)c2ccccc2[nH]c1=O,-68
CC1(C)CN(c2ccc(N3CC(C)(C)C3=O)cc2)C1=O,-70
Clc1cc(Cl)c2nc(N3CCCC3)sc2c1,-102.5
Oc1ccccc1N=Nc1ccccc1O,0
CCc1sc(C(=O)Nc2nccs2)cc1C,-122.6
COC(=O)c1cnn(-c2cc(Oc3cccc(C)c3)ncn2)c1N,-138
Cc1ccc(C(=O)c2coc3c2C(=O)C(=O)c2ccccc2-3)cc1,-90.1
CS(=O)(=O)c1nc(-c2ccco2)cc(C(F)(F)F)n1,-75.6
COc1ccc(-c2cc(C(=O)Nc3cccnc3)no2)cc1OC,-187
O=C(c1cc(COc2ccc(F)cc2F)on1)N1C[C@H]2CC[C@H]1C2,-99
SMILES,aSyn UTR act
O=C(Nc1ccc2c(c1)OCO2)C(=O)c1c[nH]c2ccccc12,-72
C/C(=N/NC(=O)c1ccncc1)c1ccc(NC(=O)c2ccc(Cl)cc2Cl)cc1,-184.7
COc1ccc(NC(=S)N/C(=N/S(=O)(=O)c2ccc(C)cc2)c2ccccc2)cc1,-146
O=C1NC(=Nc2ccccc2)S/C1=C/c1cccs1,-117.3
Cc1ccc2nc(-c3sc4nc(C)cc(C)c4c3N)[nH]c2c1,-63
Cc1nn(-c2nc3ccccc3s2)c(C)c1Oc1ccccc1O,-77
Cc1ccc2cc(CCNC(=O)c3cccs3)c(=O)[nH]c2c1C,-190
NNC(=O)c1cccc(COc2cccc(Br)c2)c1,-86.4
CCOC(=O)c1cc(C)n(CCc2ccccc2)c1C,-69
N#C/C(=N\Nc1ccccc1[N+](=O)[O-])C(=N)N1CCCCC1,-111.5
O=[N+]([O-])c1cc(-c2cnc3ccccc3n2)ccc1Cl,-93
COc1cc(SC)ccc1C(=O)Nc1ccc(Br)cn1,0
FC(F)(F)c1ccc(C2NCCc3sccc32)cc1 (centres undefined),-63
COc1cccc(/C=N/Nc2ccc(C(=O)O)cc2)c1O,0
S=C(N/N=C/c1ccc2ncccc2c1)Nc1ccccc1,0
CCCCNC(=S)N=Nc1c(O)[nH]c2ccccc12,-81
O=C(Nc1cccc([N+](=O)[O-])c1)Nc1ccc2c(c1)OCCO2,-129
O=C(COc1ccc2ccccc2c1)Nc1cccnc1Cl,-77
O=C(COc1ccccc1-c1ccccc1)NNC(=O)NC1CCCCC1,-83
O=C(N/N=C/c1cccc(F)c1)c1ccc(Cl)cc1,-150
COc1cc(CNc2ccc3[nH]c(=O)[nH]c3c2)ccc1OCc1ccc(C)cc1,-118
Cc1[nH]c2ccccc2c1/C=N/Nc1ccccn1,-100
O=C(NC(=S)Nc1ncccn1)c1ccc(F)cc1,-203.1
COc1ccc(/C=C2\SC(=S)N(CC3CCCO3)C2=O)cc1 (centres undefined),-89.2
CCOc1ccc(N(CC(=O)NCc2ccc(OC)cc2)S(C)(=O)=O)cc1,-81
SMILES,aSyn UTR act
C/C(=N\NC(=O)CCCNc1ccc(C)cc1)c1ccccn1,0
O=C(NC1CCCCC1)c1cc(-c2cccs2)on1,-161
Cc1cccc(CSc2cn(CC(=O)N3CCOCC3)c3ccccc23)c1,-129.9
CCOC(=O)c1sc(/N=C/c2c(O)ccc3ccccc23)cc1C,-73
COc1ccc(-n2ncc3c(Nc4cccc(C)c4)ncnc32)cc1,-202
Nc1ccc(C(=O)Nc2cccc(N)c2)cc1,-67
Nc1c(C(=O)NCc2ccco2)nnn1-c1ccccc1,-125.1
COc1ccc2c(c1)c1nnc(SC)nc1n2C,-68.2
COC(=O)c1ccc(NN=Nc2ccc(C)cc2)cc1,-173.1
